Molecules are shown by their SMILES. Among all 48,000 compounds or so, about 13,000 (27%) showed an effect of 50% or more. The list shows a part of the results.

This test relates to Wolbachia pipientis. The test can be described thus: Anti-Wolbachia Cell-Based Screen. On the set-up: scale not given: in the data most compounds retested in dose-response had high values. The note with it: 5 µM. The format is functional.
In the case of `CCC(C)NC(=O)Cc1c(C)nc2c(c1C)c(=O)[nH]n2C` (stereo not given), the “Percent Effect” value is given as -5.261%.
The result for `CC(C)Nc1ccnc(N2Cc3cnc(C(C)(C)C)nc3C2)n1` reads 10.33%; that for `O=C(Cc1ccc2c(c1)OCC2)Nc1nc(C(F)(F)F)n[nH]1`, 131.9%; that for `CCC1CCCCN1C(=O)c1ccnc(N(C)C)c1` (stereo not given), 113.6%.
The result for `Cc1noc(-c2ccnc(N3CCC(CN4CCOCC4)CC3)c2)n1` reads 3.253%; that for `CC(C)Nc1cc(-c2c[nH]nc2C2CCN(C(=O)C3CC3)C2)ccn1` (stereo not given), 259.2%; that for `Cc1nc(N(C)C)nc(NCCc2ccccn2)c1C`, 85.61%.
With `CCn1cc2c(n1)C(COC)CN(C(=O)COc1ccccc1C)C2` (stereo not given), the “Percent Effect” value is reported as -8.136%.
With `Cc1cc(C(=O)N[C@H]2CN(CCC(N)=O)C[C@@H]2C2CC2)sc1C` the figure was 6.856%; with `Cc1cc(C(=O)N2CCCC2)ccc1NS(C)(=O)=O`, -1.573%; with `CC[C@@H]1N(Cc2ccc(OC)cc2)CCC[C@]12CCC(=O)N2CCOC.O=C(O)C(F)(F)F`, 91.26%.
With `COc1ccc(CNCc2ccnc(N3CCOCC3)c2)cc1OC` the figure was -3.598%; with `COc1c(CNCc2ccccc2Cn2cccn2)c(C)nn1C`, 10.98%.
On to `CCC(C)(CC(=O)OC)NCc1noc(C)n1` (stereo not given), for which the “Percent Effect” value is -21.8%.
The result for `CC(CCn1cccn1)N1CCC(n2cc(C(C)(C)N)nn2)CC1` (stereo not given) reads -1.676%; that for `CCN1CC[C@@]2(C(=O)N(C)C)CCN(S(=O)(=O)c3ccccc3)CC[C@@H]12.O=C(O)C(F)(F)F`, 1.516%; that for `c1csc(-c2noc(CCCN3CCCC3Cn3cccn3)n2)c1` (stereo not given), -9.384%.
The result for `OCCc1cc(CC2(NCc3ccc(C(F)(F)F)cc3)COC2)no1` reads 1.711%; that for `CCOc1c(Cl)cc(Cl)cc1CNCCCn1ccnc1`, 7.909%.
As to `CC(C)(C)C(=O)N1CCC(n2nc(-c3ccco3)ccc2=O)CC1`, the “Percent Effect” value is 101.2%.
For the compound `Cc1cc(=O)c2ccccc2n1CC1CCCN(C)C1` (stereo not given), the “Percent Effect” value is -3.698%.
In the case of `O=C(Nc1ccc(-c2cnc(NCCO)nc2)cc1)[C@@H]1CCCCN1`, the “Percent Effect” value was found to be 129.4%.
Regarding `CNc1nc(CNC(=O)Nc2cccc(COCCOC(C)C)c2)cs1`, the “Percent Effect” value is recorded as -6.236%.
In the case of `O=C(NCCC1CCCCO1)c1coc(COc2ccc(F)cc2)n1` (stereo not given), the “Percent Effect” value was -18.68%.
The result for `CN(CC(=O)NCC(O)c1cccc(F)c1)C(=O)OC(C)(C)C` (stereo not given) reads 1.189%.
On to `CC(OCC(F)(F)F)C(=O)Nc1ccc(-n2cncn2)nc1` (stereo not given), for which the “Percent Effect” value was -8.836%.
With `COc1ccc(Cl)cc1CN(C)CC(=O)/N=c1\cc[nH]n1C(C)C1CC1` (stereo not given) the figure was -13.95%.
With `COc1ccc(C)cc1CC(=O)N1CC[C@@]2(CCCO2)[C@@H](O)C1` the figure was 110.1%.
Regarding `CNC(=O)CSC(C)c1ccc(Br)cc1` (stereo not given), the “Percent Effect” value stood at -4.092%.
With `Cc1cc(C)n(CC2CCCN2CCC(=O)Nc2cc(C)on2)n1` (stereo not given) the figure was 109.3%; with `Cc1nc(NC(=O)NC2CC(=O)N(C)C2)nn1C` (stereo not given), 3.668%; with `O=C(NCCOc1ccc2c(c1)OCO2)C1CC(=O)N(CC2CC2)C1` (stereo not given), 4.084%.
With `Cc1nnsc1C(=O)NCC1CCN(c2ccccn2)CC1` the figure was 1.014%.
Regarding `COC1CCN(C(=O)c2c(Cl)c3ccccc3n2C)CC1`, the “Percent Effect” value is recorded as -0.1607%.
With `c1ccc(CCN2CCN(c3ccc4nncn4n3)CC2)cc1` the figure was 80.05%.
The result for `COCCNC(=O)[C@H]1CN(Cc2scnc2C)C[C@H]2OCC[C@@H]12.O=C(O)C(F)(F)F.O=C(O)C(F)(F)F` reads -9.051%; that for `Cc1ccc(-c2nc(CN3CCn4c(nnc4C4CC4)C3)no2)cc1`, -10.52%.
Regarding `Cc1ccccc1CSCCn1nc2ccccn2c1=O`, the “Percent Effect” value is reported as 8.414%.
In the case of `CC(Cc1cccs1)C(=O)NCc1cccc(N2CCCC2=O)c1` (stereo not given), the “Percent Effect” value is 1.255%.
With `Cc1cccc(CS(=O)(=O)c2nnc(N3CCOCC3)s2)c1` the figure was -9.139%.
With `CC(C)NC(=O)N1CC(=O)c2sc(NC3CCCCC3)nc2C1` the figure was 121.6%; with `Cn1c(=O)c2cc(C(=O)NCCc3ccccc3)ccc2n(C)c1=O`, 97.39%; with `CC(C)c1nsc(N2CCc3sccc3C2)n1`, -3.315%.
The result for `O=C(c1cccnc1)N1CCCC(c2cc(C(F)F)n3ncnc3n2)C1` (stereo not given) reads 1.815%; that for `COCCN1CCC(CNC(=O)Nc2ccc(SC(F)(F)F)cc2)C1` (stereo not given), -1.712%.
`CN(CC(F)(F)F)C(=O)CN1CCC(c2cc3ccccc3[nH]2)CC1`: the “Percent Effect” value was -8.939%.
With `CC(NC(=O)CCn1cccn1)c1ccc2c(c1)OCCO2` (stereo not given), the “Percent Effect” value worked out at 98%.
With `CC(C)C(C)NC(=O)Nc1ccc(F)c(C(N)=O)c1` (stereo not given), the “Percent Effect” value was 114.2%.
With `COCCc1noc(-c2ccc(-c3cc[nH]n3)nc2)n1` the figure was 6.666%; with `O=C(NCc1ccccn1)C1CN(c2nc3ccccc3s2)CCN1` (stereo not given), 4.696%; with `CNC(=O)[C@@H]1C[C@H](N)CN1S(=O)(=O)c1cc(Cl)c(Cl)s1`, -16.04%.
With `CC(C)Cn1cncc1CNC(=O)c1cccc(Cn2cccn2)c1` the figure was 0.1096%; with `CN1CC[C@H]2[C@H](C[C@@H](Cn3cncn3)N2c2nccs2)C1`, -5.255%.
With `Cc1cncc(C(=O)N2CCNCC2C(=O)Nc2ccc(C)nc2)c1` (stereo not given), the “Percent Effect” value is 4.535%.
On to `Cc1ccccc1CN1CCCN(C2CCOC2=O)CC1` (stereo not given), for which the “Percent Effect” value was 1.458%.
With `Cc1nn(C)c(C)c1OCC(=O)N1CCCc2c(F)ccc(F)c21` the figure was -4.523%; with `Cc1cc(C(=O)N2CCCC2)ccc1NCCO`, -9.298%; with `COc1c(CNCc2ccccc2CN2CCOCC2)c(C)nn1C`, 9.735%.
The result for `COC(=O)CCNC(=O)c1nnn(-c2ccc(C)cc2)c1C1CC1` reads 120.1%; that for `O=c1n(CC2CCCO2)nc(CC2CCNCC2)n1-c1ccccc1` (stereo not given), -2.06%; that for `CN(C)C(=O)c1cccc(CCNc2ccccc2S(C)(=O)=O)c1`, -12.66%.
In the case of `c1csc(CNc2ccccc2Cn2cncn2)c1`, the “Percent Effect” value is 2.841%.
Take `CN(C)Cc1cnc(C2CCN(C(=O)c3cc(F)cc(F)c3)C2)[nH]1` (stereo not given): the “Percent Effect” value worked out at 116.9%.
For `CCC(CC)C(=O)N1CCN(C)c2ncccc2C1`, the “Percent Effect” value is -0.9461%.
With `COCc1cc(O)nc(C2CCCN(Cc3ccc(OC)cc3)C2)n1` (stereo not given) the figure was 126.6%.
The result for `O=C(O)Cn1nc(C2CC2)c2c(-c3cccs3)ccnc21` reads 125.7%.
With `Cc1oc(-c2ccco2)nc1CC(=O)NCC(C)(C)N(C)C` the figure was -56.87%; with `OCCNc1cc(-c2nccnc2N2CCCC2)c2cc[nH]c2n1`, 104.7%; with `Cc1cccc(OC2CCN(c3nccnc3C#N)CC2)n1`, 4.563%.
Turning to `CCC(C)NC(=O)CCn1ccc(C)n1` (stereo not given), the “Percent Effect” value is listed as 122.6%.

The values above are taken from ChEMBL document CHEMBL3988442, “University of Dundee, Small-Polar-MMV Screening Library” (2021).
